# Data reported in PubChem BioAssay AID624296 (National Center for Advancing Translational Sciences (NCATS), 2012).
# Among all 350,000 compounds or so, about 9,900 (2.8%) were called active. About 15% were inconclusive and are not listed. The call rests on the fitted dose curve; in most records, active means well fitted activation curve with a large enough effect; inconclusive means small, poorly fitted or top-dose-only effect; inactive means no such curve, though single readings can be large or run the other way. The list comes from a sample in which actives are over-represented; it also holds similar structures and randomly drawn compounds. Entries that show only a call come without a potency.
# Test: A quantitative high throughput screen for small molecules that induce DNA re-replication in MCF 10a normal breast cells. Further: nearly all actives have a fitted effect of over 50% in size.
# Conditions: MCF 10A DNA re-replication, Hoechst nuclear intensity, 48 h; series mostly up to 46.1 µM
# Potency means the concentration at half of the fitted maximal effect.
row,Structure (SMILES),Potency
1,Cc1ccc(NC(=O)c2cccc(S(=O)(=O)N3CCCc4ccccc43)c2)nc1,inactive
2,O=C1c2cccc3c([N+](=O)[O-])ccc(c23)C(=O)N1CC1CCCO1 (stereo unspecified),18.4 µM (active)
3,CCN(CC(=O)Nc1ccc(OC)cc1)C(=O)c1ccc(Cl)c(S(=O)(=O)N2CCCC2)c1,inactive
4,O=S(=O)(Nc1ncnc2sccc12)c1cccc(F)c1,inactive
5,O=C(COc1ccc(F)cc1Br)NCC1COc2ccccc2O1 (stereo unspecified),inactive
6,CCCc1ccc(-c2c(C)sc(NC(=O)c3ccnn3C)c2C#N)cc1,16.4 µM (active)
7,CCS(=O)(=O)C1=NSC2=NC(=O)/C(=C\c3cc(C)n(-c4cccc(OC)c4)c3C)C(=N)N21,5.8 µM (active)
8,CN(C)C(=O)CCc1ccc2c3c([nH]c2c1)[C@]1(C)[C@@H](C(=O)N2CCCCC2)C[C@H](CC(=O)NCCC2=CCCCC2)C(=O)N1CC3,inactive
9,Cc1ccc(NC(=O)CN(C)C(=O)c2cccc(S(=O)(=O)N3CCCC3)c2)cc1,inactive
10,COc1cc(OC)c(N2CC(C(=O)Nc3cc(Cl)ccc3N3CCOCC3)CC2=O)cc1Cl (stereo unspecified),18.4 µM (active)
11,O=C(Nc1ccccc1)Nc1nc2ccccc2s1,inactive
12,Cc1ccc(-c2n[nH]c(=S)n2/N=C/c2cc3c(cc2[N+](=O)[O-])OCO3)cc1,inactive
13,CSc1nc2ccccc2c(=O)n1Cc1ccc(F)cc1,inactive
14,CC(=O)c1c(C)[nH]c(C(=O)OCC(=O)Nc2c(C)cccc2C)c1C,inactive
15,CC(=O)Nc1ccc(C(=O)/C=C/c2ccc[nH]2)cc1,inactive
16,COc1cc(OC)cc(-c2c(C#Cc3ccsc3)c3cc(-c4ccc(OC)cc4F)ccc3n2C)c1,0.326 µM (active)
17,COc1ccccc1N1CC(O)=C(c2nc3ccccc3s2)C1=N,inactive
18,Cn1c(=O)c2c(ncn2CCc2ccccc2)n(C)c1=O,inactive
19,CCOc1ccccc1Nc1nnc(SCC(=O)NCC2CCCO2)s1 (stereo unspecified),inactive
20,Cc1cc(NC(=O)COc2ccc(Cl)cc2Cl)n(CCC#N)n1,inactive
21,Cc1ccc(C(=O)Nc2ccn(C)n2)cc1,inactive
22,O=C(CN1CCCC1)Nc1sc2c(c1C(=O)Nc1ccccc1)CCCC2,inactive

row,Structure (SMILES),Potency
1,Cc1ccc(-c2cc(=O)c3ccc(Cl)cc3[nH]2)cc1,inactive
2,CCCCc1ccc(NC(=O)CN2C(=O)NC(Cc3ccccc3)C2=O)cc1 (stereo unspecified),inactive
3,COCc1nnc(NC(=O)c2ccc3c(c2)OCO3)s1,inactive
4,CCN(CC(=O)Nc1c(F)cccc1F)C(=O)Cc1cccs1,inactive
5,O=C(Cc1ccc(Cl)cc1)c1ccccc1,inactive
6,CC(=O)c1c(C)oc2ccc(NS(=O)(=O)c3ccc(C(=O)O)cc3)cc12,inactive
7,COc1ccc(CNc2ncnc3ccccc23)cc1,inactive
8,Cc1nc2cc(C(F)(F)F)ccc2n1CCNc1nc(-c2cc(Cl)c(N)c(Cl)c2)cs1,23.1 µM (active)
9,CNC(=O)c1ccc(NC(=O)c2cccc(C(F)(F)F)c2)cc1,inactive
10,Cn1c(=O)c2c(ncn2CC(COCc2ccccc2Cl)OCc2ccccc2Cl)n(C)c1=O (stereo unspecified),13 µM (active)
11,Cc1ccc(C(=O)OCC(=O)NCc2cc(C)c(O)c(C)c2)cc1S(=O)(=O)N1CCCCC1,inactive
12,FC(F)(F)c1nnc2ccc(N3CCN(c4ccccc4)CC3)nn12,inactive
13,CCOc1ccc(NC(=O)CN(C)C(=O)CSc2ccccc2)cc1OCC,inactive
14,Cc1ccc(NC(=O)CC2S/C(=N/N=C3\CCCc4ccccc43)NC2=O)cc1 (stereo unspecified),14.6 µM (active)
15,C=CC1=C(C(=O)O)N2C(=O)[C@@H](NC(=O)/C(=N\OCC(=O)O)c3csc(N)n3)[C@H]2SC1,inactive
16,COC(C[C@H](O)CC(=O)[C@@H](C)OCc1ccccc1)OC,inactive
17,COc1ccc(CNC(=O)COC(=O)c2c(C)nn(-c3ccccc3)c2C)cc1OC,inactive
18,CCSc1nc2sc3c(c2c(=O)n1-c1ccc(C)cc1)CCN(C)C3,18.4 µM (active)
19,COc1ccccc1C(CNC(=O)c1ccc(C)c(S(=O)(=O)N2CCCCC2)c1)N(C)C (stereo unspecified),inactive
20,O=C(NCc1ccccc1)C1=C[C@@H](c2ccccc2)C[C@@H](OCCCCO)O1,16.4 µM (active)
21,Cc1ccc2cc(/C=N/Nc3ccc(C(=O)O)cc3)c(Cl)nc2c1,6.51 µM (active)
22,COc1ccc(S(=O)(=O)N(C)C[C@H]2Oc3ccc(NS(=O)(=O)c4cccs4)cc3CC(=O)N([C@H](C)CO)C[C@H]2C)cc1,inactive

row,Structure (SMILES),Potency
1,Cc1ccc(S(=O)(=O)N2CCN(C(=O)Cn3c(=O)cnc4ccccc43)CC2)c(C)c1,inactive
2,COC(=O)c1cnc(Nc2cc(C)ccc2OC)c2ccccc12,inactive
3,O=C(NCCSCc1ccccc1)c1ccc(Cl)c(S(=O)(=O)N2CCOCC2)c1,inactive
4,COc1ccc(CC(=O)NCC(=O)N/N=C/c2cc(Br)ccc2OC)cc1,inactive
5,COc1ccc(-c2nnc(SC(C)C(=O)NC3CC3)o2)cc1 (stereo unspecified),inactive
6,COc1ccc(NC(C)=O)cc1NC(=O)CN1CCN(C2c3ccccc3-c3ccccc32)CC1,20.6 µM (active)
7,Nc1cc2c(cc1Br)-c1ccc(F)cc1C2=O,inactive
8,O=C(Cc1ccc(NC(=O)C2CCCN(C(=O)C3CCCCC3)C2)cc1)Nc1cccc(C(=O)N2CCCCC2)c1 (stereo unspecified),inactive
9,O=S(=O)(c1ccccc1)c1nc(-c2ccccc2F)oc1NCc1cccnc1,inactive
10,COc1ccc(Nc2nnc(C)c3ccccc23)cc1,inactive
11,CCN(C(=O)CSc1cccc[n+]1[O-])c1ccccc1,inactive
12,CCOc1ccccc1C1C(C(=O)OC)=CN(C)C=C1C(=O)OC,14.6 µM (active)
13,C=CCn1c(=O)n(C)c2c(=O)n(C)c(=O)n(C)c21,inactive
14,CCC(Cc1ccccc1)NC(=O)C1CCCCC1 (stereo unspecified),0.651 µM (active)
15,O=C(N/N=C/c1coc2ccccc2c1=O)c1cc2ccccc2o1,inactive
16,C/[N+]([O-])=C\c1ccc([N+](=O)[O-])o1,inactive
17,CN(C(=O)Cn1nnc(-c2ccc(F)cc2)n1)C1CCS(=O)(=O)C1 (stereo unspecified),inactive
18,COc1ccc2nc(SCC(=O)Nc3c(C)cc(C)cc3C)[nH]c2c1,inactive
19,CC(C)=C(NC(=O)c1ccccc1)C(=O)N/N=C(\C)c1ccccc1O,inactive
20,O=C(Nc1cccc(-c2nc3ccccc3[nH]2)c1)c1ccc(C(=O)Nc2cccc(-c3nc4ccccc4[nH]3)c2)cc1,inactive
21,Cc1csc(=O)n1CC(=O)Nc1ccc(S(C)(=O)=O)cc1,inactive
22,CC(C)C(NC(=O)c1c(F)cccc1F)C(=O)NNC(=O)c1ccccc1 (stereo unspecified),inactive
